Most compounds without a hit are left out; they make up all but 8.3% or so of the library.
RORgamma inh – blocks mouse ROR gamma transcriptional activity; P51450; Potency, µM (doses to about 53.6 µM), inactives show at the highest dose activity change, negative = inhibition, usual class: inhibitors; 310,000 compounds, 5.4% hits; Drosophila S2 Gal4-RORgamma UAS-luciferase reporter, 20 h; note: potency is the fitted concentration of half-maximal effect; % is set by controls: 0 for no effect and ±100 for the full control effect; nearly all actives have a fitted effect of over 60% in size
Target sequence (P51450 whole entry, looked up, the tested form may be a part): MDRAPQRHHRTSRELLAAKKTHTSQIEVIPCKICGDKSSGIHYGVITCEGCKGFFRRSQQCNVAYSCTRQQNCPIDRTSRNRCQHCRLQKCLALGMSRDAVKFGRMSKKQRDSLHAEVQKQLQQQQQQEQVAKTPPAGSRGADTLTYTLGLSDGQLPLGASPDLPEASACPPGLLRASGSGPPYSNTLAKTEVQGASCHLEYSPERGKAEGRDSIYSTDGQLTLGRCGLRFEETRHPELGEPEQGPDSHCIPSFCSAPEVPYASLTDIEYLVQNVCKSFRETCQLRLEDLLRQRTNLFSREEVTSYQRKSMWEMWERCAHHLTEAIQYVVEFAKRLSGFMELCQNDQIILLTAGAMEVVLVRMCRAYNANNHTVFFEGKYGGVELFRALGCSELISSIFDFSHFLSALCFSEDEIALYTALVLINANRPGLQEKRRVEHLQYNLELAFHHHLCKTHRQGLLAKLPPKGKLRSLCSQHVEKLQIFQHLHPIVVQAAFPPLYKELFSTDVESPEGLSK
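Luminescence from a UAS-regulated Photinus luciferase reporter in stably transfected Drosophila Schneider cells is measured; decreased signal marks ROR gamma inhibition. Fusion expression is induced by 700 uM copper sulfate for 20 hr.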
Chronic BCR inh – blocks chronic active B-cell receptor signaling. Potency, µM (titrated, usually from 46.1 µM), for the others: at the highest dose activity change, negative = inhibition, hits mostly inhibitors. ABC-DLBCL IkBa-CBG/CBR reporter, luminescence ratio, 4 h. 340,000 compounds, 0.05% hits; active = well fitted inhibition curve with a large enough effect in the signal ratio, with a control signal flat, not every such curve was filed as active; inconclusive = small, poorly fitted or top-dose-only effect, or effect the other way, or a change in a side signal; the % refers to the signal ratio;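 note: potency is the fitted concentration of half-maximal effect; plate controls were basal doxycycline-induced cells for no effect and cells given 10 µM MG132 for full effect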
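Concentration-response series (up to 46 uM) were applied to TMD8 dual-reporter cells for 4 h at 37C with doxycycline. Green/red ratio, after filter-overlap correction, defined %Activity; red signal alone was normalised to basal cells and zero luminescence.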
Gal4-VP16 FLuc – counter-screen for ROR gamma inhibitors: Gal4-VP16 reporter; Drosophila S2 Gal4-VP16 UAS-luciferase, luminescence, 20 h; Potency, µM (series often up to 53.6 µM), without a hit: at the highest dose activity, negative = inhibition, actives largely listed as inhibitors; 310,000 compounds, 3.5% hits; AID 2546;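 note: Gal4-VP16 expression switched on by copper sulfate through the metallothionein promoter; potency is the fitted concentration of half-maximal effect; % is set by controls: 0 for no effect and ±100 for the full control effect; nearly all actives have a fitted effect of over 50% in size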
SW480 rerep – induces DNA re-replication in SW480 colon adenocarcinoma cells; 340,000 compounds, 1.8% hits; Potency, µM (titrated, usually from 46.1 µM), inactives show at the top dose re-replication activation, actives largely listed as activators; SW480 DNA re-replication, Hoechst DNA content imaging, 48 h; AID 624297; note: potency is the fitted concentration of half-maximal effect; % of control where 0% means no effect; nearly all actives have a fitted effect of over 55% in size
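Per well, 250 cells were exposed to pinned compound for 48 hr. Nuclear DNA was visualised with Hoechst (40 min, 37 C) and total object intensity recorded by fluorescence scanning.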
MCF10A rerep – inducers of DNA re-replication in MCF 10A breast cells | 350,000 compounds, 2.9% hits | Potency, µM (doses to about 46.1 µM), inactives show at the highest dose activity, positive = re-replication, actives largely listed as activators | MCF 10A DNA re-replication, Hoechst nuclear intensity, 48 h | AID 624296; note: potency is the fitted concentration of half-maximal effect; % of control where 0% means no effect; nearly all actives have a fitted effect of over 50% in size
Giardia kill – Giardia lamblia killing; Giardia lamblia trophozoite viability; activity change, % at 7.66 µM, hits read low; 340,000 compounds, 0.15% hits; in the data active = activity change below about -80%; inconclusive = between about -30% and that limit;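 note: parasites exposed to compound for two days anaerobically before the ATP read; % is set by controls: 0 for no effect and ±100 for the full control effect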
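Trophozoite viability was measured as ATP-dependent luminescence, read 15-30 min after reagent addition. Before that, parasites at 100 cells/well were exposed to compounds for 48 h, anaerobically, at 37 deg C.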
Numbers without * were called inactive; [ ] = remark or other dose. Unless noted, calls come from the whole dose curve; as a rule, active = well fitted curve in the direction sought with a large enough effect; inconclusive = small, poorly fitted or top-dose-only effect, or another doubt; inactive = no such curve, though single readings can be large; an effect the other way counts as inactive or inconclusive.

How did O=C(/C=C/c1ccccc1)NC(NC(=S)Nc1ccc(C(=O)O)cc1)C(Cl)(Cl)Cl (stereo not drawn) do in these assays?
RORgamma inh: -1.0%[10 µM]; Chronic BCR inh: -0.7%; Gal4-VP16 FLuc: 3.2%; SW480 rerep: -1.1%; MCF10A rerep: 1.2%; Giardia kill: -23.5

How did COc1ccc2nc(Nc3nc(CSc4nc5ccccc5[nH]4)cc(=O)[nH]3)nc(C)c2c1 do in these assays?
RORgamma inh: 5.62µM*; Chronic BCR inh: -11.5%; Gal4-VP16 FLuc: 5.01µM*; SW480 rerep: inconclusive; MCF10A rerep: 3.66µM*; Giardia kill: 14.8

How did COc1ccc(Oc2ncc3nc(C)c(=O)n(Cc4cccc(OC)c4)c3n2)cc1 do in these assays?
RORgamma inh: -8.9%; Gal4-VP16 FLuc: -2.6%

How did Cc1ccccc1Nc1oc(-c2ccccc2)nc1-c1ccccc1 do in these assays?
RORgamma inh: 13.5%; Gal4-VP16 FLuc: -7.7%

What do the screens show for `Cc1cc(C)nc(NC(=O)c2cc([N+](=O)[O-])cc([N+](=O)[O-])c2)n1`?
RORgamma inh: -12.7%; Chronic BCR inh: -2.6%; Gal4-VP16 FLuc: -11.8%; SW480 rerep: 12.0%; MCF10A rerep: inconclusive; Giardia kill: 2.4

How did COc1cc(C2CC(c3ccccc3)=NN2c2ccccc2)ccc1OCC(=O)O (stereo not drawn) do in these assays?
RORgamma inh: -28.7%; Chronic BCR inh: inconclusive; Gal4-VP16 FLuc: -5.8%; SW480 rerep: 16.4µM*; MCF10A rerep: 4.11µM*; Giardia kill: 3.5

Results for CC(Oc1ccccc1)C(=O)N=C1SC2CS(=O)(=O)CC2N1c1ccc(F)cc1 (stereo not drawn) ?
RORgamma inh: 1.6%; Chronic BCR inh: 7.1%; Gal4-VP16 FLuc: -5.4%; SW480 rerep: inconclusive; MCF10A rerep: 0.3%; Giardia kill: 8.3

Results for Cc1ccccc1NC(=O)Cc1nc(COC(=O)c2cc(Cl)ccc2O)cs1 ?
RORgamma inh: -34.9%; Chronic BCR inh: -8.0%; Gal4-VP16 FLuc: -4.9%; SW480 rerep: 2.1%; MCF10A rerep: -0.8%; Giardia kill: -8.4

Results for Cc1cc(Cl)ccc1OCC(=O)NCCOc1nc(N2CCOCC2)nc(N2CCOCC2)n1 ?
RORgamma inh: 13.3%; Chronic BCR inh: -4.2%; Gal4-VP16 FLuc: 0.0%; SW480 rerep: 0.8%; MCF10A rerep: 8.4%; Giardia kill: -8.4

What do the screens show for `O=C(NCCNS(=O)(=O)c1cccc(C(F)(F)F)c1)c1cc(OCC(F)(F)F)ccc1OCC(F)(F)F`?
RORgamma inh: 2.9%; Chronic BCR inh: -2.8%; Gal4-VP16 FLuc: -7.7%; SW480 rerep: 1.1%; MCF10A rerep: -0.8%; Giardia kill: 42.6

What do the screens show for `CCc1ccc(-n2cc(-c3ccc(F)cc3)[n+]3c2SCCC3)cc1`?
RORgamma inh: -33.3%; Chronic BCR inh: 3.2%; Gal4-VP16 FLuc: inconclusive; SW480 rerep: 26.5%; MCF10A rerep: 25.5%; Giardia kill: 0.1

Results for CSCc1cc(N(C)C)nc(SCc2ccc(Cl)c(Cl)c2)n1 ?
RORgamma inh: 11.2µM*; Chronic BCR inh: 15.4%; Gal4-VP16 FLuc: inconclusive; SW480 rerep: 3.3%; MCF10A rerep: -8.2%; Giardia kill: 10.9

How did Cc1onc(-c2c(Cl)cccc2Cl)c1C(=O)N1CCOCC1 do in these assays?
RORgamma inh: -20.4%; Chronic BCR inh: 3.5%; Gal4-VP16 FLuc: 6.0%; SW480 rerep: -0.2%; MCF10A rerep: 3.1%; Giardia kill: 19.9

Results for O=C(N/N=C/c1ccc(-c2ccc([N+](=O)[O-])cc2)o1)c1cccnc1 ?
RORgamma inh: 11.2µM*; Chronic BCR inh: -1.3%; Gal4-VP16 FLuc: -0.4%; SW480 rerep: 0.0%; MCF10A rerep: -3.0%; Giardia kill: 9.0

What do the screens show for `CCCCn1c(C23CC4CC(CC(C4)C2)C3)n[nH]c1=S`?
RORgamma inh: 2.82µM*; Chronic BCR inh: 4.2%; Gal4-VP16 FLuc: 3.16µM*; SW480 rerep: 5.8%; MCF10A rerep: -10.6%; Giardia kill: 3.3

From PubChem
